A selection: hits, their analogues and other compounds. The true share with any hit is near 1.2%.
NCOA3 inh: inhibitors of human steroid receptor coactivator 3 (SRC3). inhibition, % at 3.6 µM. Q9Y6Q9. AID 588352. HEK293 GAL4-SRC3 luciferase reporter, luminescence. hit rate 0.17% among 360,000;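 active = inhibition above a per-campaign cutoff, the mean of all compounds plus 3 SD, cut at about 60% in these data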;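 note: higher means less SRC3-driven luciferase light from the GAL4 reporter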
NR2F2 inh: blocks human COUP-TFII nuclear receptor; P24468; HEK293T NGFI-A luciferase reporter, luminescence; inhibition, % at 8.6 µM; hit rate 0.7% among 370,000; AID 686940;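 active = inhibition above a per-plate cutoff, mean inhibition of test wells between control levels plus 3 SD, cut at about 38% in these data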;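 note: cells cotransfected with COUP-TFII expression vector driving the NGFI-A reporter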
Gli-Sufu block: antagonists of Gli-Sufu signaling; inhibition, % at 5 µM; AID 588413; hit rate 0.74% among 340,000; Sufu-KO-LIGHT fibroblasts, Gli luciferase reporter luminescence;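 active = inhibition above about 55%, limit read from the data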
NCOA1 inh: human NCOA1 inhibition; Q15788; HEK293 GAL4-SRC1 luciferase reporter, luminescence; inhibition, % at 3.6 µM; hit rate 0.12% among 360,000;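 active = inhibition above the campaign mean plus 3 SD, with each screening campaign given its own cutoff, cut at about 60% in these data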
Target sequence (Q15788 whole entry, looked up, the tested form may be a part): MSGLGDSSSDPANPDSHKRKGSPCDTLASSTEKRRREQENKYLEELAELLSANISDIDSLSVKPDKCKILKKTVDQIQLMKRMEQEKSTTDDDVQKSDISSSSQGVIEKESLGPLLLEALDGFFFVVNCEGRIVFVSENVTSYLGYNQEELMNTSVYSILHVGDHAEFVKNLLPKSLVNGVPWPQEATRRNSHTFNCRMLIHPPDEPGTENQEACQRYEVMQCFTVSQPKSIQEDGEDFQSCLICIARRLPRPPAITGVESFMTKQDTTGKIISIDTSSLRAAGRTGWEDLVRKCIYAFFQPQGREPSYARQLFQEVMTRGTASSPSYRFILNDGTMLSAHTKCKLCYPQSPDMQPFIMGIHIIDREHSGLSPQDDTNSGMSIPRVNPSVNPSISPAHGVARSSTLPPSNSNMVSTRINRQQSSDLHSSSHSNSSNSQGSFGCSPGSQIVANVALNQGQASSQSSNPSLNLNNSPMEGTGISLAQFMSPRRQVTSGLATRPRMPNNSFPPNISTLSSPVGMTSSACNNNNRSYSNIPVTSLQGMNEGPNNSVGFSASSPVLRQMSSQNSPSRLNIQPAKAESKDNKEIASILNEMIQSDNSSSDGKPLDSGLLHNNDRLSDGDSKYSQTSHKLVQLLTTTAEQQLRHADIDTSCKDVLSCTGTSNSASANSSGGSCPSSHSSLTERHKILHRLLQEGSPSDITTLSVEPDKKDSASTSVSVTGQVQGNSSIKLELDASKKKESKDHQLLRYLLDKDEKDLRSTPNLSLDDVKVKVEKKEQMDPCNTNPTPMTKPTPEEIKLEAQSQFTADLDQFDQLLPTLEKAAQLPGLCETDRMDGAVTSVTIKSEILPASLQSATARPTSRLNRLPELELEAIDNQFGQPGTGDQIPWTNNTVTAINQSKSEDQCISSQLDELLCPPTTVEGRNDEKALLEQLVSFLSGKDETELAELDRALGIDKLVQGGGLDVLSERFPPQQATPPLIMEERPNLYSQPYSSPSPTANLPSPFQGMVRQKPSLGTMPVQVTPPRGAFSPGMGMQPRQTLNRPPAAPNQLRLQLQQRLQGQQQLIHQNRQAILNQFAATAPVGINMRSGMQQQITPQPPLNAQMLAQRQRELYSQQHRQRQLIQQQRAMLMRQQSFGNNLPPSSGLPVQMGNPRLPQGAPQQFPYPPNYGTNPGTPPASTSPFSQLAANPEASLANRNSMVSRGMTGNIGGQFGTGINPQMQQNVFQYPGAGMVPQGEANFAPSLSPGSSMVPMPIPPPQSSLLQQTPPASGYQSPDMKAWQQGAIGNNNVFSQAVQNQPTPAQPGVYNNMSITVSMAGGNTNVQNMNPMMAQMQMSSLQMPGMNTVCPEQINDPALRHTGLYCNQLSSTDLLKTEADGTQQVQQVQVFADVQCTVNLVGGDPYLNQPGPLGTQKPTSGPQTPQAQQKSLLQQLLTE
NCOA2 inhibitor: inhibits human steroid receptor coactivator 2; Q15596; HEK293 GAL4-SRC2 luciferase reporter, luminescence; inhibition, % at 9 µM; hit rate 0.17% among 370,000; AID 651957;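 active = inhibition above the mean inhibition of all tested compounds plus 3 SD, set per campaign, cut at about 52% in these data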
LRH-1 inv ag: inverse agonists of human LRH-1 (NR5A2) | hit rate 0.13% among 360,000 | HEK293T StAR-luciferase reporter, LRH-1 transfected, 24 h | inhibition, % at 3.6 µM;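 active = inhibition above the mean inhibition of all tested compounds plus 3 SD, cut at about 73% in these data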
Gal4-VP16 ctr: VP16 inhibition counter-screen for COUP-TFII; shares compounds with NR2F2 inh; HEK293 Gal4-VP16 luciferase reporter, luminescence; inhibition, % at 8.5 µM; hit rate 25% among 2,500; AID 687007; in the data active = inhibition above about 13%
NR2F2 inh conf: COUP-TFII (NR2F2) inhibition, confirmation assay | hit rate 45% among 2,500 | HEK293 NGFI-A luciferase reporter, luminescence | inhibition, % at 8.5 µM | shares compounds with NR2F2 inh;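 active = mean inhibition over three repeats above a set limit taken from the earlier primary screen, cut at about 38% in these data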
Hits are given with their value; – = inactive; · = no result given; ! = not confirmed by another sample.

SMILES | NCOA3 inh | NR2F2 inh | Gli-Sufu block | NCOA1 inh | NCOA2 inhibitor | LRH-1 inv ag | Gal4-VP16 ctr | NR2F2 inh conf
COc1ccc(C(=O)C2CCCN(Cc3cnc(N4CCOCC4)s3)C2)cc1F (stereo not drawn) | – | – | – | – | – | – | · | ·
Clc1ccccc1C1=Nn2c(nnc2-c2ccncc2)SC1 | 66 | 40 | – | – | 54 | – | – | –
C=C1C(=O)OC2CC1C(OC(C)=O)CC(C)=CCCC(C)=CCCC2(C)O (stereo not drawn) | 62 | 39 | · | – | – | – | 30 | –
Cc1cc(Cl)c(S(=O)(=O)NC2CCCC2)cc1OCC(=O)NC1CCCCC1 | – | 53 | – | – | – | – | – | 53
CCN(CC)CCOC(=O)/C=C/c1ccccc1 | – | – | – | – | – | – | · | ·
CCOc1ccc(Oc2ccccc2NC(=O)CSCC(=O)Nc2cc(C)on2)cc1 | – | 50.5 | – | – | – | – | – | 38.0
O=C(OC12CCCN(C1)/C(=C/c1cccnc1)C2)c1ccc(F)cc1 (stereo not drawn) | · | 41 | · | · | – | · | – | –
C=CCN=c1scc(-c2ccc3c(c2)NC(=O)CO3)n1/N=C(\C)c1ccccn1 | – | 56 | – | – | – | – | – | 63
c1ccc(-c2nc3ccccc3nc2-c2ccc(CN3CCC4(CC3)CNc3ccccc34)cc2)cc1 | · | – | · | · | – | · | · | ·
CCOC(=O)c1cc2c(=O)n3cccc(C)c3nc2n(CC2CCCO2)c1=NC(C)=O (stereo not drawn) | – | 73! | – | – | – | – | – | –
Cc1c(CCC(=O)N2CCC(C(=O)O)(c3ccccc3)CC2)c(=O)oc2cc3oc4c(c3cc12)CCCC4 | – | 53 | – | – | 58 | – | 37 | –
CCN(CC)c1ccc(/C=N/NC(=O)OC)c(O)c1 | – | – | – | – | – | – | · | ·
CC(C)(O)C#Cc1ccc(N2C(c3ccsc3)=Cc3ccc(F)cc3C2c2c[nH]c3ccc(C#N)cc23)cc1 (stereo not drawn) | · | – | · | · | – | – | · | ·
CCc1nc2ccc(C(=O)Nc3cc(-c4ccccc4)ccc3OC)cn2c1N(C)Cc1nccs1 | – | 50 | · | – | – | – | – | –
Cc1ccc(-n2c(SCC(=O)N3CCCc4ccccc43)nnc2-c2cccnc2)c(C)c1 | – | – | – | – | – | – | · | ·
Cc1cc(Oc2ccc(N)cn2)cc(C)c1Cl | – | 38 | – | – | – | – | – | –
Cc1noc(C)c1CSCC(=O)N1CCN(c2ccc([N+](=O)[O-])cc2)CC1 | – | 38 | – | – | – | – | – | –
COCCNc1nc(N)c([N+](=O)[O-])c(NC2CCCCC2)n1 | – | – | – | – | – | – | · | ·
CCC(C)[C@H]1CNC(=S)N1CCc1cccc2ccccc12 (stereo partly drawn) | – | – | – | – | – | – | · | ·
CCOC(=O)c1cc2c(=O)n3cccc(C)c3nc2n(CCOC)c1=NC(C)=O | – | – | – | – | – | – | · | ·
CN(C)c1ncnc2[nH]ncc12 | – | – | – | – | – | – | · | ·
O=[N+]([O-])c1ccc(Sc2ccccn2)nc1 | – | – | – | – | – | – | · | ·
Cc1nc2ncnn2c(N2CCN(c3cccc(C(F)(F)F)c3)CC2)c1C | – | 44 | – | – | – | – | – | –
COc1cccc(-n2cc(CN(C)Cc3nc(Cc4cccc(F)c4)no3)cn2)c1 | – | – | – | – | – | – | · | ·
CNC1=C(N(C(C)=O)c2ccc(Br)cc2)C(=O)c2ccccc2C1=O | 81 | 48 | 94 | 81 | – | 97 | 17 | –
SMILES | NCOA3 inh | NR2F2 inh | Gli-Sufu block | NCOA1 inh | NCOA2 inhibitor | LRH-1 inv ag | Gal4-VP16 ctr | NR2F2 inh conf
COC(=O)c1cc(C(=O)N2CCN(c3cccc(C)c3C)CC2)cc([N+](=O)[O-])c1 | – | – | – | – | – | – | · | ·
O=c1ccn2c(n1)OC1CC2OC1COC(c1ccccc1)(c1ccccc1)c1ccccc1 (stereo not drawn) | · | – | · | · | – | · | · | ·
CN(C)c1ccc(CC(=O)N2CCCCC2c2cc(C(=O)Nc3ccccc3Cl)no2)cc1 (stereo not drawn) | – | 48 | · | – | – | – | – | –
CCCCCCCCn1ccc(=N)cc1 | – | 42 | – | – | – | – | – | –
FC(F)(F)c1cnc(/C=C/Nc2ccccc2Cl)c(Cl)c1 | – | – | – | – | – | – | · | ·
Cc1nc(N2CCN(C(=O)c3ccco3)CC2)c2c3c(sc2n1)CCCC3 | – | – | – | – | – | – | · | ·
COc1cccc(NC(=S)N(Cc2cccc(Br)c2)CC2CCC(C(=O)O)CC2)c1 (stereo not drawn) | – | 39 | – | – | – | – | – | –
CCCN1CCC(=O)N([C@H](CSc2ccc(C)cc2)Cc2ccccc2)CC1 | – | – | – | – | – | – | · | ·
CCOC(=O)C1=C(C(=O)OCC)C2N(Cc3ccc(Br)cc3)c3ccccc3[C@@]23C[C@@H](C(=O)OC)N(S(=O)(=O)c2ccc(F)cc2)C3=N1 (stereo partly drawn) | · | – | · | · | – | · | · | ·
CCCCCCCC/C=C\CCCCCCCC(=O)NCCc1ccc(O)c(O)c1 | 61.8 | 59.2 | 57.3 | – | – | 78.5 | – | –
O=C(Nc1ccccc1)OCCN1C(=O)CCC12CCC(c1ccc(Cl)cc1)CC2 (stereo not drawn) | · | – | · | · | – | · | · | ·
O=[N+]([O-])c1ccc(COc2cccc(CO)c2)cc1 | · | – | · | · | – | · | · | ·
O=C(C1CCC(CNS(=O)(=O)c2cccs2)CC1)N1CCN(c2ccc(Cl)cc2)CC1 (stereo not drawn) | – | 60 | – | – | – | – | – | 59
O=C1NC[C@@H](c2ccccc2)OC(=O)[C@@H](Cc2ccc(F)cc2)CC/C=C/C[C@@H]1CC(=O)N(CCO)Cc1ccccc1 | – | – | – | – | – | – | · | ·
COCc1cc(N2CCN(C(=O)OC(C)(C)C)C[C@H]2C)ccc1Br | · | – | · | · | – | · | · | ·
CCc1ccc(Nc2n[n+](-c3ccccc3)c(-c3c(Cl)cccc3Cl)s2)cc1 | – | 65.5 | – | – | – | – | 15.9 | –
CC(C)CN1C(=O)[C@]2(CC(=O)N(C)C2c2ccccc2)c2cc(-n3cc(CO)nn3)ccc21 (stereo partly drawn) | · | – | · | · | – | · | · | ·
O=C(Nc1ccc(-c2nc3ccccc3o2)cc1)c1ccc(N2C(=O)C3C4C=CC(C4)C3C2=O)cc1 (stereo not drawn) | – | 41 | – | – | – | – | – | 40
COc1ccccc1N(C)S(=O)(=O)c1ccc(C(=O)Nc2cccc(S(=O)(=O)N3CCOCC3)c2)cc1 | – | 50 | – | – | – | – | – | –
COc1ccc(C(=O)Nc2ccc(N3CCCCCC3)cc2)cc1S(=O)(=O)N1CCOCC1 | – | 49 | – | – | – | – | – | –
CCOC(=O)c1cc2c(=Cc3ccc(N(C)C)cc3)c3ccccc3n2[n+]1C | – | 58 | 76 | – | – | 73 | 21 | 49
COC(=O)C1=C(C)N(Cc2cccc(C(F)(F)F)c2)C(=NCc2ccc3c(c2)OCO3)NC1c1ccccc1C(F)(F)F (stereo not drawn) | · | – | · | · | – | · | · | ·
CC(C)Cn1c(N)c(C(=O)COC(=O)c2ccc(F)cc2)c(=O)n(C)c1=O | – | – | – | – | – | – | · | ·
CC(=O)N1C[C@@H](CO)[C@@H](N(C)C(=O)Nc2cccc3ccccc23)C[C@H]1c1ccccc1 | · | – | · | · | – | · | · | ·
